In PubChem BioAssay AID485317 (Broad Institute, 2010):
Among all 290,000 compounds or so, about 11,000 (3.8%) were called active. What follows is part of a selection rich in actives, with near analogues and random picks from the rest. A number with no mark means an inactive call.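 Rule for the calls: active = mean replicate inhibition above about 79%, with every replicate also reaching it (limit read from the data); inconclusive = only one of the two criteria met; inactive = mean below limit and not every replicate reaching it.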

The molecules below were run against FAD-linked sulfhydryl oxidase ALR (Homo sapiens) (UniProt P55789) (assay: ALR-catalysed DTT oxidation blockers – biochemical, H2O2 detection, HRP-luminol luminescence, single point, primary screen (AID 485317)). Details: purified ALR, stronger effect = higher value, concentration not given here.
Chain of FAD-linked sulfhydryl oxidase ALR (Homo sapiens) (P55789 whole entry, looked up): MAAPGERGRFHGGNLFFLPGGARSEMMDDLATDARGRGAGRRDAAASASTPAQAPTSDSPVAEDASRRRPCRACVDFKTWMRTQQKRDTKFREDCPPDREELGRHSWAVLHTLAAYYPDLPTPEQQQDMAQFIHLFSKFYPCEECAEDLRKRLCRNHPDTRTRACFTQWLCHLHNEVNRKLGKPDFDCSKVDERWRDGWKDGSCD
Molecule `O=C(CSCc1ccc([N+](=O)[O-])cc1)NCCSCc1ccccc1` has an inhibition of -10.2%.
Work on `CCc1ccc(S(=O)(=O)NCC(O)COc2ccc(OC)cc2)cc1` (stereo not given) yielded an inhibition of -11.7%.
With `COC(=O)C(CC(=O)Nc1cc(C)ccc1C)Nc1ccccc1OC` (stereo not given) the inhibition was 98.4% (active).
With `COc1ccc2[nH]c(=S)cc(C)c2c1` the inhibition was -27.6%.
For `Cc1ccc(S(=O)(=O)N(C)c2ccc(OCC(=O)OCc3ccc(C#N)cc3)cc2)cc1`, the inhibition was 2.46%.
`COc1ccc(Cl)cc1NC(=O)COC(=O)c1ccc(Br)o1` was tested, and the inhibition was 3.97%.
Work on `CC(C)(C)NCc1cc(Br)ccc1OC1CCCC1` yielded an inhibition of -4.37%.
`CCc1ccc(Nc2n[n+](-c3ccccc3)c(-c3cccc(Cl)c3Cl)s2)cc1` gave an inhibition of -4.3%.
In the case of `COc1ccc(N2CCN(S(=O)(=O)c3cc4c5c(c3)C(C)C(=O)N5CCC4)CC2)cc1` (stereo not given), the inhibition is reported as 22.9%.
`N=C(N)SCc1cccc2ccccc12` was tested, and the inhibition was 99.3% (active).
Work on `CC(=NCc1ccco1)C1=C(O)c2ccccc2C1=O` yielded an inhibition of 2.24%.
Molecule `COc1ccc(C(=O)O)cc1S(=O)(=O)NCc1cccnc1` has an inhibition of -5.82%.
`COc1ccc2nc3n(c(=O)c2c1)-c1ccc(Cl)cc1C(=O)NC3Cc1ccccc1` (stereo not given) gave an inhibition of -0.323%.
In the case of `COc1ccc(NC(=O)CSc2nc(NS(=O)(=O)c3ccc(C)cc3)cc(=O)[nH]2)cc1`, the inhibition is reported as 98.9% (active).
`CCc1nnc(NC(=O)CSc2nnc(Cc3ccccc3)n2-c2ccc(OC)cc2)s1` showed an inhibition of -14.6%.
`Cn1sc(NC(=O)c2ccccc2)nc1=O` was tested, and the inhibition was 88.6% (active).
Molecule `COc1ccc(-c2nnc(SCC(=O)Nc3cccnc3Cl)n2C)cc1` has an inhibition of -3.14%.
`Cc1[nH]c2ccccc2c1SCC(=O)Nc1nccs1` was tested, and the inhibition was 97.1% (active).
For `Cc1cccc(C(=O)NCCCN(C)CCCNC(=O)c2cccc(C)c2)c1`, the inhibition was -2.47%.
`CC(C)c1ccc(NC2CCCN(C(=O)c3ccncc3)C2)cc1` (stereo not given) gave an inhibition of 53.9%.
Work on `Brc1cnc2ccccc2c1N1CCCCC1` yielded an inhibition of -0.469%.
Molecule `CCC(CO)Oc1cc(NC(=O)c2cccc3ccccc23)c2ncn(C(C)C)c2c1` (stereo not given) has an inhibition of -21.2%.
`COc1cc(OC)c(N2CC(C(=O)Nc3cc(Cl)ccc3N3CCOCC3)CC2=O)cc1Cl` (stereo not given) showed an inhibition of -7.16%.
In the case of `CCCCn1c(N)c(N(CCOC)C(=O)c2cccc(S(=O)(=O)N(C)c3ccccc3)c2)c(=O)[nH]c1=O`, the inhibition is reported as -2.15%.
`CC1=C(C(=O)NC2CC(C)(C)Cc3c2cnn3-c2ccc(C)cc2)OCCO1` (stereo not given) gave an inhibition of -16.8%.
`Cc1ccc(C)c(OCCC(=O)Nc2cccc(S(=O)(=O)N3CCCC3)c2)c1` showed an inhibition of -0.0535%.
`CCn1nc(C(=O)NNS(=O)(=O)c2cc(/C=C/C(=O)O)cc(OC)c2OC)c2ccccc2c1=O` gave an inhibition of 4%.
With `O=C(NNC(=O)c1ccc(-n2cncn2)c([N+](=O)[O-])c1)c1ccccc1` the inhibition was -16.9%.
In the case of `Cc1ccccc1NC(=O)Nc1ccccc1N1CCCCC1`, the inhibition is reported as -4.73%.
In the case of `NNC(=O)COc1ccc(C2SCCS2)cc1`, the inhibition is reported as 89.6% (active).
In the case of `CN(Cc1ccc(F)cc1)C(=O)CN1C(=O)c2ccccc2S1(=O)=O`, the inhibition is reported as 1.6%.
For `COc1ccccc1NC(=O)C(C)OC(=O)c1ccc(-n2cnnn2)cc1` (stereo not given), the inhibition was 7.2%.
`O=C(CSc1ncnc2sccc12)NC1CCS(=O)(=O)C1` (stereo not given) showed an inhibition of -0.589%.
Work on `Cc1ccsc1C(=O)OCC(=O)NCCc1ccccc1` yielded an inhibition of -5.18%.
`CCN1C(=O)[C@H]2[C@@H](c3ccc(-c4ccc(F)cc4)cc3)N[C@@](Cc3ccccc3)(C(=O)OC)[C@H]2C1=O` showed an inhibition of -2.13%.
In the case of `O=C(CCc1ccccc1F)N1CCN(c2ccccc2)CC1`, the inhibition is reported as 88% (active).
`COc1ccc2cc(C3=CC(=O)C[C@H](c4ccc5c(c4)OCO5)C3)ccc2c1` was tested, and the inhibition was 0.243%.
Molecule `CO/N=C(\C(=O)N[C@@H]1C(=O)N2C(C(=O)O)=C(COC(C)=O)CS[C@H]12)c1csc(N)n1` (stereo in doubt) has an inhibition of -8.83%.
For `NC(=O)c1c(Nc2nc3c(F)cccc3s2)sc2c1CCCC2`, the inhibition was 87.1% (active).
With `Cc1nc2ccc(C(=O)O)cc2[nH]1` the inhibition was -25.4%.
`CCc1ccc2c(c1)C1(NN=C(c3ccccc3)S1)C(=O)N2` (stereo not given) was tested, and the inhibition was 33.8%.
`CC(=O)Nc1cccc(-c2nc3ccccc3s2)c1C` showed an inhibition of -21%.
`COCCNC(=O)CCCN1C(=O)c2ccccc2Sc2ncccc21` gave an inhibition of -3.3%.
Molecule `CCOc1cc(/C=N/NC(=O)c2cc(-c3ccccc3)nc3ccccc23)ccc1O` has an inhibition of 12.6%.
In the case of `CCCCCCSc1ccc(-c2nc3ccc(Cl)cn3c2NCc2ccccc2)cc1`, the inhibition is reported as -0.616%.
